Screens (PubChem BioAssay)
Most compounds without a hit are left out; they make up all but 0.5% or so of the library.
E coli growth-1 = counter-screen for AddAB inhibitors: E. coli growth inhibition; E. coli V3065 growth, OD600 absorbance, 18 h; inhibition, % at 11.9 µM; hit rate 0.27% among 330,000;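 active = inhibition above the campaign's mean inhibition across all tested compounds plus 3 SD, cut at about 9.9% in these data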;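 also: uninfected addAB+ strain grown without phage in ampicillin broth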
E coli growth-2 = E. coli growth inhibition. OD600 absorbance (no concentration beside the values). hit rate 0.21% among 330,000. Escherichia coli growth, OD600, 23 h; stronger effect = lower value;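 active = OD600 absorbance below the run mean of sample wells minus 3.6 SD, in any replicate, cut at about 0.56 in these data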
Tat transport = blocks Tat-dependent protein export in E. coli; hit rate 0.036% among 340,000; E. coli MC4100 TorA-mCherry Tat export, fluorescence; inhibition, % at 10 µM;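 active = mean replicate inhibition at least 50% and at least half of replicates individually reaching 50%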;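 also: exported cargo escapes ClpAP degradation while cytoplasmic cargo is degraded and loses fluorescence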
phage Ecoli inh = E. coli growth loss with phage present | hit rate 0.26% among 360,000 | inhibition, % at 11.9 µM | AID 651602 | growth absorbance; in the data active = inhibition above about 11%
AddAB inh = less growth of phage-infected E. coli with AddAB. E. coli expressing H. pylori AddAB, absorbance growth. AID 435030. inhibition, % at 11.9 µM. hit rate 0.29% among 330,000; in the data active = inhibition above about 12%
AddAB conf = growth loss of T4-infected E. coli expressing H. pylori AddAB, confirmed | shares compounds with AddAB inh | E. coli V3065 expressing H. pylori AddAB, T4 phage, OD; T4 phage with gene 2 nonsense mutations | inhibition, % at 11.9 µM | hit rate 64% among 880;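 active = mean inhibition above a set limit taken from the earlier primary screen, cut at about 13% in these data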;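 also: higher means less bacterial growth since AddAB block lets phage replicate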
RecBCD counter = reduces growth of phage-infected RecBCD+ E. coli, AddAB inhibitor counter-screen; inhibition, % at 11.9 µM; E. coli V66 + mutant T4 phage, OD growth; shares compounds with AddAB inh; hit rate 73% among 880; AID 488955;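 active = mean inhibition above the mean of solvent-only control wells plus 3 SD, cut at about 4% in these data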;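 also: optical density read after an 18 h incubation at 37 °C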
Bact viability = counter-screen for AddAB inhibitors: inhibitors of bacterial viability; shares compounds with AddAB inh; absorbance (AddAB counterscreen); inhibition, % at 11.9 µM; hit rate 35% among 880; AID 488956; in the data active = inhibition above about 25%
RecBCD conf = confirmation: growth loss of phage-infected RecBCD+ E. coli (RecBCD inhibitor screen) | inhibition, % at 11.9 µM | hit rate 45% among 890 | shares compounds with phage Ecoli inh | E. coli V66 + T4 2- phage, growth OD;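 active = mean inhibition over triplicates exceeding the hit threshold derived in the original primary screen, cut at about 11% in these data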
Ecoli viability = bacterial viability inhibition counter-screen for RecBCD | shares compounds with phage Ecoli inh | E. coli viability, absorbance (OD) growth | inhibition, % at 11.9 µM | hit rate 29% among 890 | AID 651983; in the data active = inhibition above about 20%;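 also: E. coli strain V66 grown with compound alone and no phage infection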
AddAB phage OD = growth loss of phage-infected AddAB E. coli, RecBCD counter-screen. shares compounds with phage Ecoli inh. E. coli expressing H. pylori AddAB + T4 phage, OD growth; gene 2 mutant T4, recBCD-deleted host. inhibition, % at 11.9 µM. hit rate 45% among 890. AID 651984;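 active = mean inhibition above the solvent-only control wells' mean plus 3 SD, cut at about 22% in these data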;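 also: higher means less bacterial growth from phage killing when AddAB is blocked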
Large screens that a line does not name were inactive (follow-up assays come after a bar, where shown); ! = a repeat was not active.

Cc1ccc(Oc2ncccc2C=NOCc2ccc(Cl)cc2Cl)cc1	none (no result: E coli growth-1, Tat transport, phage Ecoli inh, AddAB inh)
C=CCn1c(SCC(=O)NC2CCCC2)nnc1-c1ccccn1	none
O=c1[nH]c(=O)n(C2C[C@H](O)[C@@H](CO)O2)cc1C(F)(F)F (stereo partly drawn)	E coli growth-1 10.5, phage Ecoli inh 15.3, AddAB inh 14.0 (no result: E coli growth-2) | AddAB conf 37.5 | RecBCD counter 11.8 | Bact viability inactive | RecBCD conf 19.7 | Ecoli viability inactive | AddAB phage OD 29.8
COc1c(O)ccc(C=C(C#N)c2nc3ccccc3[nH]2)c1[N+](=O)[O-]	none (no result: E coli growth-1, Tat transport, phage Ecoli inh, AddAB inh)
CN1CCN(C(c2ccc(C(F)(F)F)cc2)c2ccc3cccnc3c2O)CC1 (stereo not drawn)	E coli growth-1 26.6, phage Ecoli inh 16.6, AddAB inh 17.3 (no result: E coli growth-2, Tat transport) | AddAB conf inactive | RecBCD counter 9.7 | Bact viability inactive | RecBCD conf inactive | Ecoli viability inactive | AddAB phage OD inactive
OC(CNCC1CCCO1)Cn1c2ccccc2c2ccccc21 (stereo not drawn)	none
Nc1nc(F)nc2c1ncn2[C@@H]1O[C@H](CO)[C@@H](O)[C@H]1O	E coli growth-1 74.5, phage Ecoli inh 68.2, AddAB inh 75.2 (no result: E coli growth-2) | AddAB conf 73.6 | RecBCD counter 64.0 | Bact viability 76.8 | RecBCD conf 70.2 | Ecoli viability 63.1 | AddAB phage OD 77.8
Cc1onc(-c2c(Cl)cccc2Cl)c1C(=O)N/N=C(\N)COc1ccc(Cl)cc1	E coli growth-1 15.5, phage Ecoli inh 17.6, AddAB inh 14.3 (no result: E coli growth-2) | AddAB conf 17.3 | RecBCD counter 19.0 | Bact viability inactive | RecBCD conf inactive | Ecoli viability inactive | AddAB phage OD 32.1
COc1cc(-c2nnc(SCc3cc(=O)oc4cc(O)c(O)cc34)o2)cc(OC)c1OC	E coli growth-1 18, phage Ecoli inh 16, AddAB inh 18 | AddAB conf 18 | RecBCD counter 16 | Bact viability inactive | RecBCD conf inactive | Ecoli viability inactive | AddAB phage OD inactive
CS(=O)(=O)c1ccc([C@@H](O)[C@@H](CO)NC(=O)C(Cl)Cl)cc1	E coli growth-1 29, phage Ecoli inh 27, AddAB inh 29 (no result: E coli growth-2) | AddAB conf inactive | RecBCD counter 27 | Bact viability inactive | RecBCD conf 35 | Ecoli viability 25 | AddAB phage OD inactive
CC[n+]1c(/C=C/c2ccc(OC)c(OC)c2)ccc2ccccc21	none
Nc1ncnc2c1ncn2C1O[C@H](CO)[C@@H](O)[C@@H]1O (stereo partly drawn)	none (no result: E coli growth-2)
CC(C)C[C@@H]1CN=C(N)N1C[C@@H]1CCCN1C[C@H](C)N1C[C@@H](Cc2ccccc2)N(CCc2ccc(Cl)c(Cl)c2)C1=N	none (no result: E coli growth-2, phage Ecoli inh)
Cc1nc2ccc(C(=O)N/N=C/c3cc([N+](=O)[O-])ccc3O)cc2[nH]1	E coli growth-1 17.3, phage Ecoli inh 17.2, AddAB inh 19.4 (no result: E coli growth-2) | AddAB conf inactive | RecBCD counter 13.6 | Bact viability inactive | RecBCD conf inactive | Ecoli viability inactive | AddAB phage OD inactive
CCCCC(=O)NC(c1ccccc1)c1ccc2cccnc2c1O (stereo not drawn)	E coli growth-1 31, phage Ecoli inh 24, AddAB inh 26 (no result: E coli growth-2) | AddAB conf 27 | RecBCD counter 25 | Bact viability inactive | RecBCD conf 12 | Ecoli viability inactive | AddAB phage OD 29
N#Cc1ccc(NC(=O)Nc2ccc(Cl)cc2)cc1	E coli growth-1 15.2, E coli growth-2 0.495, phage Ecoli inh 13.0, AddAB inh 16.3 | AddAB conf 15.8 | RecBCD counter 18.1 | Bact viability inactive | RecBCD conf 14.2 | Ecoli viability inactive | AddAB phage OD inactive
Nc1nc(Cl)nc2c1ncn2C1OC(CO)C(O)C1O (stereo not drawn)	none (no result: E coli growth-1, Tat transport, AddAB inh)
CCCC(=O)NC(c1ccccc1)c1ccc2cccnc2c1O (stereo not drawn)	E coli growth-1 32, phage Ecoli inh 20, AddAB inh 24 (no result: E coli growth-2) | AddAB conf 26 | RecBCD counter 25 | Bact viability inactive | RecBCD conf 18 | Ecoli viability 24 | AddAB phage OD 29
O=C(NN=C/C=C/c1ccccc1)NC1CCCCC1	none (no result: E coli growth-1, Tat transport, phage Ecoli inh, AddAB inh)
CCCCCCn1c2c(c(=N)c3c1CCC3)CCC2	none
CCOC(=O)C1=C(C)NC(=O)NC1c1ccc([N+](=O)[O-])o1 (stereo not drawn)	none
CC(C)(C)c1ccc(OCCCC(=O)NNC(=O)c2ccccc2O)cc1	E coli growth-1 14.5, phage Ecoli inh 12.7, AddAB inh 19.9 | AddAB conf inactive | RecBCD counter 10.2 | Bact viability inactive | RecBCD conf inactive | Ecoli viability inactive | AddAB phage OD inactive
CCc1cn([C@H]2C[C@H](O)[C@@H](CO)O2)c(=O)[nH]c1=O	E coli growth-1 14.3, phage Ecoli inh 12.5, AddAB inh 18.7 (no result: E coli growth-2) | AddAB conf 38.1 | RecBCD counter 11.4 | Bact viability inactive | RecBCD conf 14.4 | Ecoli viability inactive | AddAB phage OD 22.6
CCN(C(=O)C1CCN(c2nc(-c3ccc(OC)cc3)no2)CC1)c1ccccc1	none
Nc1c(Cl)ncnc1N/N=C/c1ccc2ccccc2n1	E coli growth-1 24.0, phage Ecoli inh 25.7, AddAB inh 26.5 (no result: E coli growth-2) | AddAB conf 23.4 | RecBCD counter 18.1 | Bact viability inactive | RecBCD conf 11.1 | Ecoli viability inactive | AddAB phage OD inactive
O=[N+]([O-])c1ccc(C=C2CCC(C3=CCCC3)=C2N2CCOCC2)cc1	none (no result: E coli growth-1, Tat transport, phage Ecoli inh, AddAB inh)
CC(C)Nc1ccc(Nc2ccnc3cc4ccccc4cc23)cc1	none
O=C(NNc1ccccc1)c1ccccc1	none (no result: E coli growth-1, AddAB inh)
COCCNc1nnc(Cc2ccc(OC)c(OC)c2)c(=O)[nH]1	none
COc1ccc(-c2nc(NN=C(C)c3ccc(O)cc3)c3ccccc3n2)cc1	none (no result: E coli growth-1, Tat transport, phage Ecoli inh, AddAB inh)
Oc1c(C(c2ccc(Cl)cc2)N2CCCC2)cc(Cl)c2cccnc12 (stereo not drawn)	E coli growth-1 23.5, phage Ecoli inh 19.5, AddAB inh 17.4 | AddAB conf inactive | RecBCD counter 8.4 | Bact viability inactive | RecBCD conf inactive | Ecoli viability inactive | AddAB phage OD inactive
